Compound activity (PubChem)
LMP1 NFkB inh – EBV LMP1-driven NF-kappaB luciferase reporter inhibitors, primary screen, cell-based, luminescence, single point; LMP1-induced NF-kappaB luciferase reporter cells; inhibition, % at 12.5 µM; 0.69% of 350,000 active; in the data active = inhibition above about 41%; inconclusive = no clear call, values can overlap the other calls;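 also: 0% = neutral control wells and 100% = reference inhibitor control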
HIF-2a block – HIF-2a reporter inhibitors, primary screen, luminescence, 786-0 RCC cells; 0.72% of 360,000 active; AID 624352, 2012; inhibition, % at 18.8 µM; 786-0 RCC cells HIF-2a reporter, luciferase luminescence, overnight;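 active = inhibition of the luminescence signal of 40% or more relative to plate controls, in a single-dose primary screen at 18.75 µM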
TWEAK-Fn14 inh – inhibitors of TWEAK-Fn14 signaling, primary screen, luciferase reporter cells, uHTS. TWEAK-stimulated Fn14 reporter cells, luciferase luminescence, 8 h. inhibition, % at 10 µM. 2% of 360,000 active; in the data active = inhibition above about 50%
TROY NFkB inh – inhibitors of TROY-driven NF-kB signaling, primary screen, Q293 LMP1-TROYcd cells, NF-kB luciferase, uHTS; 0.98% of 360,000 active; inhibition, % at 10 µM; AID 1347056, 2019; Q293 LMP1-TROYcd NF-kB luciferase reporter, 4 h;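 active = compounds whose plate-normalised and pattern-corrected inhibition of the luciferase reporter signal at the single screening dose is 50% or more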
MITF TRPM1 inh – inhibitors of MITF-dependent TRPM1 promoter reporter, primary screen, cell-based, SK-MEL-5, single point, luciferase; SK-MEL-5 TRPM1 promoter luciferase, 24 h; inhibition, % at 12.5 µM; 0.83% of 330,000 active; AID 488899, 2010;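 active = mean inhibition across replicates of 60% or more, whatever share of single replicates reaches that level; inconclusive = some that reach 60%, reason not given; inactive = mean inhibition across replicates below 60%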
Peg3 promoter – Peg3 promoter-driven luciferase inhibitors, primary screen, cell-based, HeLa, luciferase luminescence; HeLa PEG-Prom luciferase reporter, overnight; inhibition, % at 20 µM; 1.7% of 360,000 active; AID 588405, 2011;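 active = inhibition of at least 50% at 20 µM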
The depositor's hits bear a star; ! = not active in a repeat. An excerpt weighted towards active compounds, which were near 4% of everything screened.

For COc1cc2c(cc1OC)/C(=C/c1ccc(Cl)cc1)C(=O)OC2 the results were LMP1 NFkB inh 10, HIF-2a block 13, TWEAK-Fn14 inh 25, TROY NFkB inh 50*, MITF TRPM1 inh -5 and Peg3 promoter 35.
Screening CCC(C)(C)NC(=O)C(c1ccc(F)cc1)N(Cc1cccc(OC)c1)C(=O)c1cnccn1 (stereo not given) returned LMP1 NFkB inh 8, HIF-2a block -5, TWEAK-Fn14 inh -21, TROY NFkB inh -10, MITF TRPM1 inh 2 and Peg3 promoter 58*.
O=C(NCCCCc1ccccc1)c1cccc(NC(=O)C2CCC2)c1 was read as LMP1 NFkB inh 6, HIF-2a block -18, TWEAK-Fn14 inh 101*, TROY NFkB inh -6, MITF TRPM1 inh -2 and Peg3 promoter -15.
`CC(NC(=O)CSc1nc2ccc(N)cc2s1)c1ccccc1` (stereo not given) gave LMP1 NFkB inh 1, HIF-2a block -22, TWEAK-Fn14 inh 21, TROY NFkB inh 52*, MITF TRPM1 inh 18 and Peg3 promoter 0.
`CCC1(C)Cc2ccccc2-c2nc(NCCO)n(-c3ccc(C)cc3)c(=O)c21` (stereo not given) gave LMP1 NFkB inh -4, HIF-2a block -18, TWEAK-Fn14 inh 42, TROY NFkB inh 54*, MITF TRPM1 inh -4 and Peg3 promoter -34.
Screening CCOP(=O)(OCC)c1ccc2ccc3ccccc3c(=O)c2c1 returned LMP1 NFkB inh 7, HIF-2a block -4, TWEAK-Fn14 inh -47, TROY NFkB inh -3, MITF TRPM1 inh -5 and Peg3 promoter 3.
Screening COc1ccc(O)c(/C=N/Nc2nc(Nc3ccccc3)nc(-n3nc(C)cc3C)n2)c1 returned LMP1 NFkB inh 62*, HIF-2a block -156, TWEAK-Fn14 inh 60*, TROY NFkB inh -28, MITF TRPM1 inh -9 and Peg3 promoter 22.
Screening O=C(O)/C(=C/c1ccc(Cl)c([N+](=O)[O-])c1)c1ccc(S(=O)(=O)N2CCCCC2)s1 returned LMP1 NFkB inh -10, HIF-2a block 0, TWEAK-Fn14 inh 11, TROY NFkB inh 12, MITF TRPM1 inh -8 and Peg3 promoter 11.
For O=C(NCCc1ccccc1)C1CCCN1C(=O)NCc1ccccc1 (stereo not given) the results were LMP1 NFkB inh 0, HIF-2a block 13, TWEAK-Fn14 inh -3, TROY NFkB inh 2, MITF TRPM1 inh 2 and Peg3 promoter 1.
Screening Cc1nc(N2CCN(Cc3ccccc3)CC2)nc2c1CCC2 returned LMP1 NFkB inh 0, HIF-2a block 10, TWEAK-Fn14 inh 60*, TROY NFkB inh 12, MITF TRPM1 inh -5 and Peg3 promoter 12.
Screening CC(=O)c1cc(Cl)ccc1OC(=O)c1ccco1 returned LMP1 NFkB inh 3, HIF-2a block 17, TWEAK-Fn14 inh 15, TROY NFkB inh 1, MITF TRPM1 inh 4 and Peg3 promoter 2.
For Cc1nn(C)c(C)c1CNC(=O)c1cnn2c1NC(c1ccccc1)CC2C(F)(F)F (stereo not given) the results were LMP1 NFkB inh -2, HIF-2a block 7, TWEAK-Fn14 inh -22, TROY NFkB inh -7, MITF TRPM1 inh 9 and Peg3 promoter 15.
Screening CN(C)c1ncc(C2=C(Cl)C(=O)C(N3CCCC3)=C(Cl)C2=O)s1 returned LMP1 NFkB inh 26, HIF-2a block 4, TWEAK-Fn14 inh 14, TROY NFkB inh -2, MITF TRPM1 inh 60 and Peg3 promoter 57*.
Cc1cc(SCC(=O)Nc2ccccc2)n2ncc(-c3ccccc3)c2n1 was read as LMP1 NFkB inh 4, HIF-2a block -10, TWEAK-Fn14 inh 32, TROY NFkB inh 63*, MITF TRPM1 inh -6 and Peg3 promoter 22.
Screening COc1ccccc1CNC(=O)COC(=O)c1ccc(C)c(S(=O)(=O)N2CCCCC2)c1 returned LMP1 NFkB inh 8, HIF-2a block 11, TWEAK-Fn14 inh -5, TROY NFkB inh 3, MITF TRPM1 inh 3 and Peg3 promoter 10.
CC(NC(=O)c1cccc(S(=O)(=O)N2CCN(Cc3ccccc3)CC2)c1)c1ccc(Cl)cc1 (stereo not given) was read as LMP1 NFkB inh -2, HIF-2a block 19, TWEAK-Fn14 inh 8, TROY NFkB inh -1, MITF TRPM1 inh 5 and Peg3 promoter 12.
COc1ccc(CN2C(=O)C(CC(=O)NCc3cccc4ccccc34)CC(C(=O)N(C(C)C)C(C)C)=C2C)cc1 (stereo not given) was read as HIF-2a block -17, TWEAK-Fn14 inh -11, TROY NFkB inh -4 and Peg3 promoter 18.
For COc1cc(/C=C/C(=O)c2ccc(Cl)s2)cc(OC)c1O the results were LMP1 NFkB inh 31, HIF-2a block 27, TWEAK-Fn14 inh 37, TROY NFkB inh -20, MITF TRPM1 inh 28 and Peg3 promoter 52*.
Screening Cc1ccc(NC(=O)CSc2nncn2N)cc1C returned LMP1 NFkB inh 0, HIF-2a block 9, TWEAK-Fn14 inh 10, TROY NFkB inh -1, MITF TRPM1 inh 5 and Peg3 promoter 8.
Clc1nc(-c2cccnc2)nc2scc(-c3ccccc3)c12 was read as LMP1 NFkB inh -23, HIF-2a block -162, TWEAK-Fn14 inh 14, TROY NFkB inh -34, MITF TRPM1 inh -41 and Peg3 promoter -155.
Cc1cc(N)n(Cc2cccs2)n1 was read as LMP1 NFkB inh 0, HIF-2a block 1, TWEAK-Fn14 inh 2, TROY NFkB inh -3 and Peg3 promoter -1.
N=C(N)c1ccccc1 was read as LMP1 NFkB inh 82*!, HIF-2a block -17, TWEAK-Fn14 inh 4, TROY NFkB inh -2, MITF TRPM1 inh -1 and Peg3 promoter -15.
Screening COc1ccc(S(=O)(=O)Nc2ccccc2C(=O)Nc2nc(-c3ccc(F)cc3)cs2)cc1OC returned LMP1 NFkB inh 3, HIF-2a block -16, TWEAK-Fn14 inh 92*, TROY NFkB inh 59*, MITF TRPM1 inh 0 and Peg3 promoter 32.
`CCC(Oc1ccccc1)C(=O)NC1CCCCCC1` (stereo not given) gave LMP1 NFkB inh 4, HIF-2a block 10, TWEAK-Fn14 inh 1, TROY NFkB inh 3, MITF TRPM1 inh 11 and Peg3 promoter 9.
COc1ccc(NS(=O)(=O)c2ccc3c(c2)N(C(C)=O)CC(C)S3)c(OC)c1 (stereo not given) was read as LMP1 NFkB inh 0, HIF-2a block 10, TWEAK-Fn14 inh -5, TROY NFkB inh 6, MITF TRPM1 inh 12 and Peg3 promoter 13.
Screening N#C/C(=C(/O)CCl)c1nc2ccccc2[nH]1 returned LMP1 NFkB inh -9, HIF-2a block -63, TWEAK-Fn14 inh 18, TROY NFkB inh -15, MITF TRPM1 inh 80* and Peg3 promoter 27.
